EBV LMP1 NFkB: EBV LMP1-driven NF-kappaB luciferase reporter inhibitors, primary screen, cell-based, luminescence, single point | AID 504558, 2011 | inhibition, % at 12.5 µM | actives 0.69% (n = 350,000) | LMP1-induced NF-kappaB luciferase reporter cells; in the data active means inhibition above about 41%; inconclusive means no clear call, values can overlap the other calls;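 further: 0% = neutral control wells and 100% = reference inhibitor control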
LGR2 antag: inhibitors of bursicon-induced LGR2 CRE-luciferase signal, primary screen, cell-based, HEK293, CRE-luciferase reporter, bursicon stimulation. bursicon-stimulated, 4 h. inhibition, % at 9.99 µM. actives 0.35% (n = 380,000). AID 720647, 2013;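 active means drop in luminescence signal, shown as inhibition above about 50% in the replicate tests, limit read from the data, passing the limit was not always enough; inconclusive means probably only some replicates passing the limit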;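 further: agonist challenge used bursicon conditioned medium at about half maximal strength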
PAX8 inh HTS: inhibitors of PAX8-driven TPO luciferase reporter, primary screen, RMG-I cells, single concentration. SteadyGlo, 24 h. inhibition, % at 12.6 µM. actives 1.2% (n = 360,000). AID 652154, 2013;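 active means mean replicate inhibition at least 60% with every replicate also reaching 60%; inconclusive means only one of the two criteria is met; inactive means mean below 60% and not all replicates reaching 60%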;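 further: luciferase light reporting Pax8 driven TPO promoter activity; plate controls were median of neutral control wells for no effect and mitoxantrone controls for full effect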
TRPM1 prom inh: inhibitors of MITF-dependent TRPM1 promoter reporter, primary screen, cell-based, SK-MEL-5, single point, luciferase | SK-MEL-5 TRPM1 promoter luciferase, 24 h | inhibition, % at 12.5 µM | actives 0.83% (n = 330,000) | AID 488899, 2010;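 active means mean inhibition across replicates of 60% or more, whatever share of single replicates reaches that level; inconclusive means some that reach 60%, reason not given; inactive means mean inhibition across replicates below 60%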
EWS-Fli inh: EWS/Fli-driven NR0B1 reporter inhibitors, primary screen, A673 cells, NR0B1 luciferase, luminescence, MLPCN library | viability-normalised | inhibition, % at 12.6 µM | actives 0.67% (n = 350,000) | AID 651661, 2012;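 active means mean inhibition of at least 50% after viability correction, with every replicate also passing that limit; inconclusive means mean reaches 50% but only one of two replicates passes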;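 further: firefly luciferase signal divided by Alamar Blue viability fluorescence both relative to DMSO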
Shn3 inh set2: reduction of Shn3 3'UTR firefly luciferase signal, primary screen, Schnurri-3 inhibitor project, cell-based, Clone20 osteoblasts, set 2; actives 0.52% (n = 360,000); Clone20 osteoblast Shn3 3'UTR firefly luciferase, 24 h; AID 588674, 2011; inhibition, % at 12.5 µM;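 active means mean inhibition of at least 75% with every replicate also reaching 75%; inconclusive means mean inhibition at least 75% but some replicate below; inactive means mean inhibition below 75%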;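 further: 0% = median of neutral control wells and 100% = pilot-screen positive control compound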
Active calls of the source: *; ? = inconclusive; · = not tested or not shown. Hits are enriched below; roughly 2.2% of the tested compounds scored in any of these assays.

SMILES	EBV LMP1 NFkB	LGR2 antag	PAX8 inh HTS	TRPM1 prom inh	EWS-Fli inh	Shn3 inh set2
C[C@]12CC[C@H]3[C@@H](CCC4=CC(=O)CC[C@@]43C)[C@@H]1CC[C@@H]2C(=O)CO	66*	·	20	6	31	4
CCOc1ccc(N/C(N)=N/c2nc(CSc3nnc(C)s3)cc(=O)[nH]2)cc1	4	-15	-2	22	67*	43
CO[C@H]1CC[C@@H]2CCOc3ccc(C#N)cc3C(=O)N(C)C[C@@H](OC)[C@H](C)C(=O)N(C)C[C@H]1O2	·	19	2	·	-2	·
CN(CC(=O)Nc1ccc(Cl)c(C(F)(F)F)c1)C(=O)c1ccc(S(=O)(=O)N2CCOCC2)cc1	-1	-8	25	-6	55*	-1
O=C([C@H]1[C@H](CO)[C@H]2Cn3c(cccc3=O)[C@H]2N1C(=O)C1CCCC1)N1CCOCC1	·	7	·	·	-4	·
C[C@@H]1CCCCO[C@H](CN(C)S(=O)(=O)c2ccc(Cl)cc2)[C@H](C)CN([C@H](C)CO)C(=O)c2cc(NS(=O)(=O)c3ccc(Cl)cc3)ccc2O1	·	13	51	·	7	·
C[C@H](CO)N1C[C@H](C)[C@H](CN(C)Cc2ccc(Cl)c(Cl)c2)Oc2c(NS(=O)(=O)c3ccc(Cl)cc3)cccc2C1=O	·	·	83*	·	12	·
COCC(=O)Nc1ccc2c(c1)OC[C@@H](C)N(Cc1ccncc1)C[C@H](C)[C@@H](OC)CN(C)C2=O	·	-5	·	·	-4	·
Cn1nnnc1Sc1ncnc2scc(-c3cccc(F)c3)c12	24	83*	105*	78*	29	68
C[C@@H]1CCCCO[C@@H](CN(C)C(=O)C2CCCCC2)[C@@H](C)CN([C@H](C)CO)C(=O)c2cc(NS(=O)(=O)c3ccc(Cl)cc3)ccc2O1	·	7	-10	·	-5	·
CCN1CCN(CCCNC(=O)c2ccc3c(c2)NC(=O)/C(=C\c2cccc(C)c2)S3)CC1	-2	17	3	102*	60*	9
CCC(O)(CC)C(=O)NN(C(=O)CCl)c1ccccc1	-10	4	-19	8	17	-1
O=C1C=CC2(O[C@H](c3ccccc3)[C@@H](c3ccccc3)O2)[C@H](Sc2ccccc2O)C1	82*	99*	35	94*	68*	96*
N#C[C@H]1[C@@H](c2ccc(C3=CCCCC3)cc2)[C@H](CO)N1C(=O)c1ccccn1	·	88*	12	·	-8	·
OC[C@H]1[C@H](c2ccc(-c3cccnc3)cc2)[C@H]2CN(CC3CCOCC3)CCCCN21	·	·	-7	·	-15	·
CCOC(=O)N1CCN(Cc2ccccc2Cl)CC1	6	·	·	-19	·	-68
COc1ccc(CN2CCC(C(=O)Nc3ccc(Oc4cccnc4)cc3)CC2)c(C)c1C	-7	2	41	27	28	86*
CCOC(=O)c1c(CSc2ccccc2)n(C)c2cc(Br)c(OC)c(O)c12	-2	-4	-27	-10	-2	-3
C[C@H](CO)N1C[C@H](C)[C@H](CN(C)S(=O)(=O)c2ccccc2)OCCCC[C@H](C)Oc2ccc(NS(=O)(=O)c3ccc(Cl)cc3)cc2C1=O	·	20	84*	·	3	·
C[C@H]1CCCCO[C@H](CN(C)C(=O)Nc2cccc3ccccc23)[C@@H](C)CN([C@@H](C)CO)C(=O)c2cc(NS(=O)(=O)c3ccc(Cl)cc3)ccc2O1	·	0	82*	·	15	·
CN(CC(=O)Nc1cccnc1)S(=O)(=O)c1ccc(Br)cc1	50*	0	-2	2	-3	0
Cc1cccc(Nc2nc(N)nc(CN3CCC(C(N)=O)CC3)n2)c1C	-2	·	·	9	·	-10
Cc1ccc2nc(/C(C#N)=C\c3ccc([N+](=O)[O-])o3)[nH]c2c1	-14	·	·	92*	·	99*
O=C(C[C@@H]1C[C@@H]2c3cc(NC(=O)Nc4ccccc4F)ccc3O[C@@H]2[C@H](CO)O1)NCc1ccc(Oc2ccccc2)cc1	·	1	82*	·	-5	·
CO[C@@H]1CN(C)C(=O)c2cc(NC(=O)c3ccccc3F)ccc2OC[C@@H](C)NC[C@@H]1C	·	8	-10	·	-1	·
SMILES	EBV LMP1 NFkB	LGR2 antag	PAX8 inh HTS	TRPM1 prom inh	EWS-Fli inh	Shn3 inh set2
c1ccc(CN2CCC(Nc3ncnc4sccc34)CC2)cc1	-7	-12	15	-3	1	14
COc1ccc2c3c([nH]c2c1)[C@H](CO)N(C(=O)c1ccccc1)CC31CN(S(=O)(=O)c2cccs2)C1	·	8	·	·	4	·
COCC(=O)N1CCC2(CC1)CN(C(=O)NC1CCCC1)[C@@H](CO)c1c2c2ccc(OC)cc2n1C	·	-4	68*	·	12	·
Cc1ccc(-c2ccc([C@H]3[C@@H](CO)N4C(=O)CN(C(=O)c5cccnc5)C[C@H]34)cc2)cc1	·	9	2	·	-4	·
COc1ccc(S(=O)(=O)Nc2ccc3c(c2)C(=O)N([C@@H](C)CO)C[C@H](C)[C@H](CN(C)Cc2ccc(C(F)(F)F)cc2)OCCCC[C@H](C)O3)cc1	·	-1	108*	·	18	·
COc1cc2c(cc1OC)C(SC)=NC1(CCCC1)C2	3	8	5	87*	-11	15
Cc1nonc1C(=O)N/N=C/c1ccc([N+](=O)[O-])o1	-29	11	2	29	12	-6
Cc1cc(C)nc(/N=C(\N)Nc2ccc(OCCC(C)C)cc2)n1	16	6	24	65*	21	64
Cc1ccc(CNC(=O)CSc2c3c(nc4ccc(Cl)cc24)CCCC3)o1	8	·	·	16	·	84*
CC(=O)C1=C(O)C(=Cc2ccccc2)OC1=O	-6	7	-32	·	-14	-10
NC(=O)c1ccccc1N/C=C/C(=O)c1cccs1	53*	·	·	-30	·	-24
COc1ccc(C(CCN2CCCC2)c2c(OC)cc(OC)c3c(-c4ccccc4)cc(=O)oc23)cc1 (stereo unspecified)	-27	-14	14	67*	3	-2
CC1CCCCC1NC(=O)COC(=O)CCC(=O)c1cccs1 (stereo unspecified)	2	7	-3	-20	-5	-14
O=C(C[C@H]1CC[C@@H](NC(=O)C2CC2)[C@H](CO)O1)NCc1ccccc1Cl	·	10	-6	·	2	·
COC(=O)C1=C(SC)N(c2ccccc2)C(c2ccccc2)CC1=O (stereo unspecified)	3	7	91*	-10	7	11
COCCNC(=O)CN(C(=O)CCC(=O)Nc1ccccn1)c1ccc(F)c(Cl)c1	87*	·	·	-1	·	-8
COc1ccc(NC(=O)Nc2ccc3c(c2)CC(=O)N([C@@H](C)CO)C[C@H](C)[C@@H](CN(C)Cc2ccc(Oc4ccccc4)cc2)O3)cc1	·	22	23	·	-9	·
Cc1ccccc1C(=O)N1CCN(c2ccc(NC(=O)c3ccc4c(c3)OCCO4)cc2)CC1	43*	?	36	70*	12	86*
